Results taken from PubChem BioAssay (EPA / NIEHS).
Active and inactive are the calls of the source. The calls were made as follows: active = hit-call score of the fitted dose curve at least 0.9, where 1 is the maximum; inactive = score below 0.9.

Test system: TTR (gene 7276)
Experiment: CCTE_GLTED_hTTR_0.125uM: CCTE's human Transthyretin (hTTR) Inhibition Assay, with 0.125uM TTR, Great Lakes Toxicology and Ecology Division (GLTED) Lab (AID 2284431);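 also: hits lower the fluorescence signal relative to DMSO baseline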
Method in brief: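 Probe-displacement format: chemicals competing for the T4 site release ANSA from 0.125uM TTR during a 2 h incubation, measured by fluorescence at 380 excitation and 475 emission.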

SMILES | AC50
Nc1ccc(N=Nc2ccccc2)cc1 | 0.593 µM (active)
Brc1ccc(Oc2ccccc2)cc1 | 50 µM (active)
Nc1cc(Cl)cc(C(=O)O)c1Cl | 8.24 µM (active)
CCNS(=O)(=O)C(F)(F)C(F)(F)C(F)(F)C(F)(F)C(F)(F)C(F)(F)C(F)(F)C(F)(F)F | 1.05 µM (active)
c1ccc(NNc2ccccc2)cc1 | 33.3 µM (active)
CCC(C)c1ccc(O)cc1 (stereo unspecified) | 4.66 µM (active)
CS(=O)(=O)NC(=O)c1cc(Oc2ccc(C(F)(F)F)cc2Cl)ccc1[N+](=O)[O-] | 6.19 µM (active)
[Cl-].[Cl-].[Hg+2] | 6.05 µM (active)
Nc1ccc(Oc2ccc(N)cc2)cc1 | 17.7 µM (active)
c1ccc(N=Nc2ccccc2)cc1 | 28 µM (active)
Cc1cc(N=Nc2ccccc2C)ccc1N | 0.0179 µM (active)
